High-throughput results: PubChem BioAssay, National Center for Advancing Translational Sciences (NCATS)
Cruzain noTriton = inhibitors of Trypanosoma cruzi cruzain without detergent | purified cruzain, Z-FR-AMC fluorescence, no detergent | 200,000 compounds, 2.3% hits | P25779 | Potency, µM, hits mostly inhibitors | AID 1476; note: nearly all actives have a fitted effect of over 40% in size
Target sequence (P25779 123-467 limits assumed): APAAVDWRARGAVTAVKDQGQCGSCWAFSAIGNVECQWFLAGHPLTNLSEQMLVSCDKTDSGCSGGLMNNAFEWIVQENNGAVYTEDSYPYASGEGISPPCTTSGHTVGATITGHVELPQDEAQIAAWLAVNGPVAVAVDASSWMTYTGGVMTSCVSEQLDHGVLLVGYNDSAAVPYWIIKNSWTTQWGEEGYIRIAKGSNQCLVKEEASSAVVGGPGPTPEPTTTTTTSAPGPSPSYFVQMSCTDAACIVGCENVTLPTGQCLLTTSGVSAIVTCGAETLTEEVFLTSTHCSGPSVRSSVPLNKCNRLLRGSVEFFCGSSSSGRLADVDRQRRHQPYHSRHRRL
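Detergent-free condition (0.00005% Triton X-100) in acetate buffer pH 5.5 with DTT. 1.5 nM enzyme and compound were pre-mixed 15 min, then 2 uM Z-FR-AMC substrate added; reaction progress from fluorescence change between first and third reads (60 s).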
Cruzain inh Det = cruzain (T. cruzi) inhibition with detergent; P25779; purified cruzain, Z-FR-AMC fluorescence, 0.01% Triton; Potency, µM, actives largely listed as inhibitors; 200,000 compounds, 0.43% hits; AID 1478; note: nearly all actives have a fitted effect of over 40% in size
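Read-out: AMC fluorescence (360 nm excitation, 450 nm emission), four reads over 2 min, first-to-third difference used. Conditions: cruzain 1.5 nM, Z-FR-AMC 2 uM, pH 5.5 acetate, 5 mM DTT, 0.01% Triton X-100.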
Each line names hits and unclear results; the compound was inactive in the other large screens. Shown are actives, neighbours in structure and some others; about 2.5% of the full set was active somewhere. Calls come from the whole dose curve; as a rule, active = well fitted curve in the direction sought with a large enough effect; inconclusive = small, poorly fitted or top-dose-only effect, or another doubt; inactive = no such curve, though single readings can be large; an effect the other way counts as inactive or inconclusive.

N#C/C(=C/c1cn(Cc2ccc(F)cc2)c2ccccc12)C(=O)Nc1cccc(Cl)c1	Cruzain noTriton 7.94µM
Cc1nn(-c2ccccc2)c(Cl)c1/C=N/Nc1ccc(Cl)c(C(=O)O)c1	none
CCOC(=O)c1cc(S(=O)(=O)N2CCN(c3ccccc3OC)CC2)[nH]n1	none
Cc1c(/C=C(\C#N)C(=O)Nc2cccc(Cl)c2)c2ccccc2n1Cc1ccccc1	Cruzain noTriton 3.98µM
O=C(Nc1nc2ccccc2s1)c1ccc(Cl)s1	Cruzain noTriton inconclusive
Cc1cccc(-c2noc(-c3ccc(NCc4cccnc4)c([N+](=O)[O-])c3)n2)c1	none
COc1ccc(Nc2sc(C(=O)c3ccc(Cl)cc3)c(N)c2C(=O)Nc2ccccc2OC)cc1	Cruzain noTriton 3.98µM
CCCCCCc1cc2cc(-c3nnc(-c4ccc(C)cc4)o3)c(=O)oc2cc1O	none
c1cncc(-c2nnc(SCc3nc4ccccc4[nH]3)o2)c1	Cruzain noTriton inconclusive
O=C(N/N=C/c1c(O)n(CCC2=CCCCC2)c(=S)[nH]c1=O)c1ccccc1	none
CCNC(C)(C)[C@@H](SS)c1ccc(Br)cc1	none
Cc1ccc(Cl)cc1NC(=O)/C(C#N)=C/c1c(C)n(Cc2ccccc2)c2ccccc12	none
CCOC(=O)c1[nH]c2ccc(OC)cc2c1NC(=O)c1nonc1C	none
COC(=O)C(Sc1nc(C)cc(C)c1C#N)c1ccccc1 (configuration not stated)	none
C=CCCC(=O)Nc1nc(C)c(-c2csc(Nc3ccc(Cl)cc3Cl)n2)s1	Cruzain noTriton inconclusive
Cc1ccc(CNc2nc(N)c([N+](=O)[O-])c(Nc3ccc(F)cc3)n2)cc1	Cruzain noTriton 15.8µM
Cc1cc(SCC(=O)N2CCC(c3noc4ccc(F)cc34)CC2)nc2ccccc12	none
CCCCn1c(=O)[nH]c(=O)c2c1nc(COc1ccc(C#N)cc1)n2CCC	none
Cc1ccc(OC/C(O)=C(\C#N)c2nc3ccccc3s2)cc1	Cruzain noTriton 20µM
Cc1ccc(-n2ncc3c(=O)[nH]c(SCC(=O)N4CCN(c5ccccc5)CC4)nc32)cc1	Cruzain noTriton 25µM
CSCCC(NC(=O)OC(C)(C)C)C(=O)NC(CC(C)C)C(N)=O (configuration not stated)	none
COc1cc(OC)c(NS(=O)(=O)c2c(C)nc3sc(C)cn3c2=O)cc1Cl	none
Oc1ccc(Nc2nc(-c3cccs3)cs2)cc1	none
COc1ccc(N(C(=O)c2ccccc2C)S(=O)(=O)c2ccc3c(c2)n(C)c(=O)n3C)cc1	none
Cc1cccc(NC(=O)c2cc3c([nH]c4ccccc43)c(C)n2)c1C	Cruzain noTriton inconclusive
COc1cccc(NC(=O)CSc2nc(=O)n(Cc3ccco3)c3c2CCC3)c1	none
CC(CO)(CO)N=Cc1cc(I)cc(I)c1O	none
Cc1cc2c(cc1S(=O)(=O)N(CCN(C)C)Cc1ccccc1)OCC(=O)N2	none
Cc1c(C2=CCN(S(=O)(=O)c3ccc(Br)cc3)CC2)c2ccccc2n1C	Cruzain noTriton 10µM
O=C(CSc1oc(-c2ccccc2)nc1S(=O)(=O)c1ccccc1)c1ccccc1	Cruzain noTriton inconclusive
Cc1cc(C(=O)COC(=O)c2cc(Cl)ccc2N)c(C)n1Cc1ccco1	Cruzain noTriton 25µM
Cc1ccc(N(CC(O)Cn2c3ccccc3c3ccccc32)S(=O)(=O)c2ccc(F)cc2)cc1 (configuration not stated)	none
COc1ccc(S(=O)(=O)N2CCN(c3c(C)cccc3C)CC2)cc1OC	none
Cc1ccc(-c2csc(N(CCc3ccccc3)C(=O)COc3ccccc3)n2)cc1	none
CCOc1ccc(S(=O)(=O)Nc2ccc3c(c2)c2c(n3S(=O)(=O)c3ccc(OCC)cc3)CCCC2=O)cc1	Cruzain noTriton 7.9µM
COc1ccc(C(=O)[C@]2(C)C=C(c3ccc(OC)cc3)[C@H](C)C2)cc1	none
O=C(NC1CCCC1)C(c1ccsc1)N(C(=O)Cc1cccs1)c1ccccc1 (configuration not stated)	Cruzain noTriton 10µM
O[C@@H](COc1cccc2ccccc12)CN1CCOCC1	none
CCCOc1ccc(CNC(=O)c2cc3ccccn3n2)cc1	none
Cc1ccc(-c2cc(NC(=O)COc3ccc(Cl)cc3C)on2)cc1	Cruzain noTriton 10µM
COc1cccc2c1Oc1ncccc1N(C(=O)Nc1cccc(Cl)c1)C2	none
CCOC(=O)C1CCN(C(=O)CN2c3ccc(C(C)C)cc3-c3ccccc3S2(=O)=O)CC1	Cruzain noTriton inconclusive
NS(=O)(=O)c1ccc(NS(=O)(=O)c2ccc(NC(=O)c3ccc(-c4ccccc4)cc3)cc2)cc1	Cruzain noTriton 12.6µM
COC(=O)c1ccc(OCC2c3cc(OC)c(OC)cc3CCN2C(=O)c2cccc(C)c2)cc1 (configuration not stated)	Cruzain noTriton inconclusive
COC(=O)c1cc2sc(Cl)cc2n1CC(=O)Nc1cccc(SC)c1	Cruzain noTriton 25µM
CC(C)c1ccc(NC(=O)c2ccc(=O)n(Cc3ccccc3)c2)cc1	none
COc1ccc(CN2CCN(CC(O)Cn3c4ccccc4c4ccccc43)CC2)cc1 (configuration not stated)	none
O=C(/C=C/c1ccccc1)NC(NC(=S)Nc1cccc(Cl)c1)C(Cl)(Cl)Cl (configuration not stated)	Cruzain noTriton inconclusive
Cc1ccc(S(=O)(=O)N2Cc3ccccc3CC2C(=O)Nc2ccc3c(c2)OCO3)cc1 (configuration not stated)	Cruzain noTriton inconclusive
CCOC(=O)CNC(=O)O[C@@H]1C(=O)c2cc(OC)ccc2O[C@H]1c1cccc(OC)c1	none
COc1ccc(-c2nnc(SCC(=O)Nc3cc(F)ccc3C)o2)cc1	none
O=C(OCC1OC(OC(=O)c2cc(O)c(O)c(OC(=O)c3cc(O)c(O)c(O)c3)c2)[C@@H](OC(=O)c2cc(O)c(O)c(OC(=O)c3cc(O)c(O)c(O)c3)c2)C(OC(=O)c2cc(O)c(O)c(OC(=O)c3cc(O)c(O)c(O)c3)c2)C1OC(=O)c1cc(O)c(O)c(OC(=O)c2cc(O)c(O)c(O)c2)c1)c1cc(O)c(O)c(OC(=O)c2cc(O)c(O)c(O)c2)c1 (some centres not stated)	Cruzain noTriton 7.9µM, Cruzain inh Det 16µM
O=C(NCc1ccc(Cl)cc1)C1CCN(S(=O)(=O)c2ccc3c(c2)CCCN3C(=O)C2CCC2)CC1	none
O=C(CSc1nnc(C2CC2)n1Cc1ccccc1)c1cc2ccccc2o1	Cruzain noTriton 16µM
CC(C)c1ccc(N2C(=O)NC(=O)/C(=C/c3cnc(-c4ccccc4)nc3)C2=O)cc1	none
CCc1cc2c(nc1CC)CCN(CC/C(C)=N/O[C@@H](C)c1cc(-c3c(C)cc(C)cc3C)no1)C2	none
Cc1ccc(C(=O)c2cnc3cc4c(cc3c2S(=O)(=O)c2ccccc2)OCCO4)cc1	Cruzain noTriton inconclusive
CC(=O)c1ccc(-c2nc3ccccc3n2C)o1	Cruzain noTriton 15.8µM
Cc1ccc(C(c2nnnn2C2CCCCC2)N2CCc3ccccc32)cc1 (configuration not stated)	Cruzain noTriton 25µM
Cc1ccc(CNC(=O)C2CCCN(S(=O)(=O)c3ccc4c(c3)oc(=O)n4C)C2)cc1 (configuration not stated)	Cruzain noTriton inconclusive
Cc1ccccc1OCC(=O)N/N=C/c1ccc2c(c1)OCCO2	none
N#Cc1cc2c(=O)n3ccccc3nc2n(CCCN2CCOCC2)c1=O	Cruzain noTriton inconclusive, Cruzain inh Det 28µM
O=c1c(/C=N/Nc2ccccc2)c(Sc2nnnn2-c2ccccc2)nc2ccccn12	Cruzain noTriton 15.8µM
O=C(CCc1nc2ccccc2c(=O)[nH]1)OCC(=O)c1ccc(C2CCCCC2)cc1	Cruzain noTriton 15.8µM
CC1=CC(=O)C2=C(C)C[C@@H]3OC(=O)[C@@H](C)[C@H]3C=C12	none
Cc1ccc(S(=O)(=O)Nc2cc3c(C(=O)OCc4ccccc4)c(C)oc3c3ccccc23)c(C)c1	Cruzain noTriton 5.01µM
